# Only a selection was taken, and the strongest signals are over-represented in it overall.
# What was measured:
# Assay in all cases: glycan array binding signal (z-score within array); higher = stronger binding
# Conditions in all cases: glycan notation: IUPAC condensed, linker removed
# [1] = biological target: Fuc(a1-2)Gal(b1-3)GalNAc(a1-3)[Fuc(a1-2)]Gal(b1-4)Glc
# Method in brief: (§1)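 The Consortium for Functional Glycomics database supplied 3228 glycan arrays, of which those lacking an available protein sequence were dropped. The binding signal, a within-array Z-score, was averaged across arrays of the same protein sequence and across linkers. Negative scores can be read as non-binding.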
# [2] = biological target: Fuc(a1-2)Gal(b1-3)GlcNAc(b1-3)GalNAc
# Method in brief: as §1
# [3] = biological target: Fuc(a1-2)Gal(b1-4)GlcNAc(b1-2)Man(a1-3)[Fuc(a1-2)Gal(b1-4)GlcNAc(b1-2)Man(a1-6)]Man(b1-4)GlcNAc(b1-4)[Fuc(a1-6)]GlcNAc
# Method in brief: as §1
# [4] = biological target: Fuc(a1-2)Gal(b1-4)GlcNAc6S
# Method in brief: as §1
# [5] = biological target: Fuc(a1-2)[Gal(a1-3)]Gal(b1-3)GalNAc(b1-3)Gal(a1-4)Gal(b1-4)Glc
# Method in brief: as §1
# [6] = biological target: Fuc(a1-2)[Gal(a1-3)]Gal(b1-3)GlcNAc(b1-6)GalNAc
# Method in brief: as §1
# [7] = biological target: Fuc(a1-2)[Gal(a1-3)]Gal(b1-4)GlcNAc(b1-2)Man(a1-3)[Fuc(a1-2)[Gal(a1-3)]Gal(b1-4)GlcNAc(b1-2)Man(a1-6)]Man(b1-4)GlcNAc(b1-4)GlcNAc
# Method in brief: as §1
# [8] = biological target: Fuc(a1-2)[Gal(a1-3)]Gal(b1-4)GlcNAc(b1-6)GalNAc
# Method in brief: as §1
# [9] = biological target: Fuc(a1-2)[GalNAc(a1-3)]Gal(b1-3)GlcNAc
# Method in brief: as §1
# [10] = biological target: Fuc(a1-2)[GalNAc(a1-3)]Gal(b1-4)GlcNAc(b1-2)Man(a1-3)[Fuc(a1-2)[GalNAc(a1-3)]Gal(b1-4)GlcNAc(b1-2)Man(a1-6)]Man(b1-4)GlcNAc(b1-4)GlcNAc
# Method in brief: as §1
# [11] = biological target: Fuc(a1-2)[GalNAc(a1-3)]Gal(b1-4)[Fuc(a1-3)]GlcNAc(b1-3)GalNAc
# Method in brief: as §1
# [12] = biological target: Fuc(a1-3)GlcNAc
# Method in brief: as §1
# [13] = biological target: Fuc(a1-3)[Gal(b1-4)]GlcNAc(b1-4)Gal(b1-4)[Fuc(a1-3)]GlcNAc
# Method in brief: as §1
# [14] = biological target: Fuc(a1-3)[Gal(b1-4)]GlcNAc(b1-6)[Gal(b1-3)GlcNAc(b1-3)]Gal(b1-4)Glc
# Method in brief: as §1
# [15] = biological target: Gal(a1-4)Gal(b1-4)GlcNAc
# Method in brief: as §1
# [16] = biological target: Gal(b1-3)Gal(b1-4)GlcNAc(b1-2)Man(a1-3)[Gal(b1-3)Gal(b1-4)GlcNAc(b1-2)Man(a1-6)]Man(b1-4)GlcNAc(b1-4)GlcNAc
# Method in brief: as §1
# [17] = biological target: Gal(b1-3)GlcNAc(b1-3)Gal(b1-4)GlcNAc(b1-2)Man(a1-3)[Gal(b1-3)GlcNAc(b1-3)Gal(b1-4)GlcNAc(b1-2)Man(a1-6)]Man(b1-4)GlcNAc(b1-4)GlcNAc
# Method in brief: as §1
# [18] = biological target: Gal(b1-3)[Fuc(a1-4)]GlcNAc(b1-6)GalNAc
# Method in brief: as §1
# [19] = biological target: Gal(b1-3)[Neu5Ac(a2-6)]GalNAc
# Method in brief: as §1
# [20] = biological target: Gal(b1-4)GlcNAc(b1-2)Man(a1-3)[Gal(b1-4)GlcNAc(b1-2)Man(a1-6)]Man(b1-4)GlcNAc(b1-4)GlcNAc
# Method in brief: as §1
# [21] = biological target: Gal(b1-4)GlcNAc(b1-2)Man(a1-3)[Gal(b1-4)GlcNAc(b1-2)Man(a1-6)][Gal(b1-4)GlcNAc(b1-4)]Man(b1-4)GlcNAc(b1-4)[Fuc(a1-6)]GlcNAc
# Method in brief: as §1
# [22] = biological target: Gal(b1-4)GlcNAc(b1-2)Man(a1-6)[Man(a1-3)]Man(b1-4)GlcNAc(b1-4)GlcNAc
# Method in brief: as §1
# [23] = biological target: Gal(b1-4)GlcNAc(b1-2)[Gal(b1-4)GlcNAc(b1-4)]Man(a1-3)[Gal(b1-4)GlcNAc(b1-2)[Gal(b1-4)GlcNAc(b1-6)]Man(a1-6)]Man(b1-4)GlcNAc(b1-4)GlcNAc
# Method in brief: as §1
# [24] = biological target: Gal(b1-4)GlcNAc(b1-2)[Gal(b1-4)GlcNAc(b1-6)]Man(a1-6)[GlcNAc(b1-4)][Gal(b1-4)GlcNAc(b1-2)Man(a1-3)]Man(b1-4)GlcNAc(b1-4)GlcNAc
# Method in brief: as §1
# [25] = biological target: Gal(b1-4)GlcNAc(b1-3)Gal(b1-4)GlcNAc(b1-3)Gal(b1-4)GlcNAc(b1-3)Gal(b1-4)GlcNAc(b1-2)[Gal(b1-4)GlcNAc(b1-3)Gal(b1-4)GlcNAc(b1-3)Gal(b1-4)GlcNAc(b1-3)Gal(b1-4)GlcNAc(b1-6)]Man(a1-6)[Gal(b1-4)GlcNAc(b1-3)Gal(b1-4)GlcNAc(b1-3)Gal(b1-4)GlcNAc(b1-3)Gal(b1-4)GlcNAc(b1-2)Man(a1-3)]Man(b1-4)GlcNAc(b1-4)[Fuc(a1-6)]GlcNAc
# Method in brief: as §1
# [26] = biological target: Gal(b1-4)GlcNAc(b1-3)Gal(b1-4)GlcNAc(b1-3)Gal(b1-4)GlcNAc(b1-3)Gal(b1-4)GlcNAc(b1-3)Gal(b1-4)GlcNAc(b1-2)Man(a1-3)[Gal(b1-4)GlcNAc(b1-3)Gal(b1-4)GlcNAc(b1-3)Gal(b1-4)GlcNAc(b1-3)Gal(b1-4)GlcNAc(b1-3)Gal(b1-4)GlcNAc(b1-2)Man(a1-6)]Man(b1-4)GlcNAc(b1-4)GlcNAc
# Method in brief: as §1
# [27] = biological target: Gal(b1-4)GlcNAc(b1-3)Gal(b1-4)GlcNAc(b1-3)Gal(b1-4)GlcNAc(b1-3)Gal(b1-4)GlcNAc(b1-3)Gal(b1-4)GlcNAc(b1-2)Man(a1-3)[Gal(b1-4)GlcNAc(b1-3)Gal(b1-4)GlcNAc(b1-3)Gal(b1-4)GlcNAc(b1-3)Gal(b1-4)GlcNAc(b1-3)Gal(b1-4)GlcNAc(b1-2)Man(a1-6)]Man(b1-4)GlcNAc(b1-4)[Fuc(a1-6)]GlcNAc
# Method in brief: as §1
# [28] = biological target: Gal(b1-4)GlcNAc(b1-3)Gal(b1-4)GlcNAc(b1-3)Gal(b1-4)GlcNAc(b1-3)Gal(b1-4)GlcNAc(b1-3)Gal(b1-4)GlcNAc(b1-3)Gal(b1-4)GlcNAc(b1-2)Man(a1-3)[Gal(b1-4)GlcNAc(b1-3)Gal(b1-4)GlcNAc(b1-3)Gal(b1-4)GlcNAc(b1-3)Gal(b1-4)GlcNAc(b1-3)Gal(b1-4)GlcNAc(b1-3)Gal(b1-4)GlcNAc(b1-2)Man(a1-6)]Man(b1-4)GlcNAc(b1-4)GlcNAc
# Method in brief: as §1
# [29] = biological target: Gal(b1-4)GlcNAc(b1-3)[GlcNAc(b1-6)]Gal(b1-4)GlcNAc
# Method in brief: as §1
# [30] = biological target: Gal(b1-4)GlcNAc(b1-6)Gal(b1-4)GlcNAc
# Method in brief: as §1
# [31] = biological target: GalNAc(b1-4)GlcNAc(b1-3)GalNAc(b1-4)GlcNAc
# Method in brief: as §1
# [32] = biological target: Glc(b1-4)Glc
# Method in brief: as §1
# [33] = biological target: GlcA(b1-3)GlcNAc
# Method in brief: as §1
# [34] = biological target: GlcNAc(b1-2)[GlcNAc(b1-4)]Man(a1-3)[GlcNAc(b1-4)][GlcNAc(b1-2)[GlcNAc(b1-6)]Man(a1-6)]Man(b1-4)GlcNAc(b1-4)[Fuc(a1-6)]GlcNAc
# Method in brief: as §1
# [35] = biological target: GlcNAc(b1-3)Fuc
# Method in brief: as §1
# [36] = biological target: GlcNAc(b1-3)Gal(b1-4)GlcNAc
# Method in brief: as §1
# [37] = biological target: GlcNAc(b1-3)[GlcNAc(b1-6)]Gal(b1-4)GlcNAc
# Method in brief: as §1
# [38] = biological target: Man(a1-3)[Man(a1-6)]Man(b1-4)GlcNAc(b1-4)GlcNAc
# Method in brief: as §1
# [39] = biological target: Man(a1-6)Man
# Method in brief: as §1
# [40] = biological target: Man(b1-4)GlcNAc
# Method in brief: as §1
# [41] = biological target: Neu5Ac(a2-3)Gal(b1-3)GlcNAc
# Method in brief: as §1
# [42] = biological target: Neu5Ac(a2-3)Gal(b1-3)[Neu5Ac(a2-6)]GalNAc
# Method in brief: as §1
# [43] = biological target: Neu5Ac(a2-3)Gal(b1-4)Glc
# Method in brief: as §1
# [44] = biological target: Neu5Ac(a2-3)Gal(b1-4)GlcNAc(b1-2)[Neu5Ac(a2-3)Gal(b1-4)GlcNAc(b1-6)]Man(a1-6)[Neu5Ac(a2-3)Gal(b1-4)GlcNAc(b1-2)Man(a1-3)][GlcNAc(b1-4)]Man(b1-4)GlcNAc(b1-4)GlcNAc
# Method in brief: as §1
# [45] = biological target: Neu5Ac(a2-6)Gal(b1-4)GlcNAc(b1-2)Man(a1-3)[GlcNAc(b1-2)Man(a1-6)]Man(b1-4)GlcNAc(b1-4)GlcNAc
# Method in brief: as §1
# [46] = biological target: Neu5Ac(a2-6)Gal(b1-4)GlcNAc(b1-3)Gal(b1-4)GlcNAc(b1-6)[Gal(b1-3)]GalNAc
# Method in brief: as §1
# [47] = biological target: Neu5Ac(a2-8)Neu5Ac(a2-3)Gal(b1-4)Glc
# Method in brief: as §1
# [48] = biological target: Neu5Gc(a2-6)Gal(b1-4)GlcNAc
# Method in brief: as §1
# [49] = biological target: Neu5Gc(a2-8)Neu5Gc(a2-6)Gal(b1-4)GlcNAc
# Method in brief: as §1
binder,measurement,setting,value
"Gal 9 (Homo sapiens), O00182 (protein) MAFSGSQAPYLSPAVPFSGTIQGGLQDGLQITVNGTVLSSSGTRFAVNFQTGFSGNDIAFHFNPRFEDGGYVVCNTRQNGSWGPEERKTHMPFQKGMPFDLCFLVQSSDFKVMVNGILFVQYFHRVPFHRVDTISVNGSVQLSYISFQNPRTVPVQPAFSTVPFSQPVCFPPRPRGRRQKPPGVWPANPAPITQTVIHTVQSAPGQMFSTPAIPPMMYPHPAYPMPFITTILGGLYPSKSILLSGTVLPSAQRFHINLCSGNHIAFHLNPRFDENAVVRNTQIDNSWGSEERSLPRKMPFVRGQSFSVWILCEAHCLKVAVDGQHLFEYYHRLRNLPTINRLEVGGDIQLTHVQT",glycan array binding signal (z-score),[1],-0.317
same,glycan array binding signal (z-score),[2],-0.3
same,glycan array binding signal (z-score),[3],-0.322
same,glycan array binding signal (z-score),[4],0.06
same,glycan array binding signal (z-score),[5],-0.307
same,glycan array binding signal (z-score),[6],-0.233
same,glycan array binding signal (z-score),[7],0.9
same,glycan array binding signal (z-score),[8],-0.307
same,glycan array binding signal (z-score),[9],0.055
same,glycan array binding signal (z-score),[10],4.39
same,glycan array binding signal (z-score),[11],-0.288
same,glycan array binding signal (z-score),[12],-0.32
same,glycan array binding signal (z-score),[13],-0.303
same,glycan array binding signal (z-score),[14],-0.236
same,glycan array binding signal (z-score),[15],-0.299
same,glycan array binding signal (z-score),[16],6
same,glycan array binding signal (z-score),[17],4.53
same,glycan array binding signal (z-score),[18],-0.282
same,glycan array binding signal (z-score),[19],-0.315
same,glycan array binding signal (z-score),[20],2.94
same,glycan array binding signal (z-score),[21],-0.269
same,glycan array binding signal (z-score),[22],0.09
same,glycan array binding signal (z-score),[23],4.71
same,glycan array binding signal (z-score),[24],3.87
same,glycan array binding signal (z-score),[25],9.56
same,glycan array binding signal (z-score),[26],4.95
same,glycan array binding signal (z-score),[27],4.2
same,glycan array binding signal (z-score),[28],9.39
same,glycan array binding signal (z-score),[29],0.555
same,glycan array binding signal (z-score),[30],-0.17
EULS2 M1 (Oryza sativa) (protein) MVYCRANPNYAMTARNGAVVLAPANPKDEYQHWIKDMRWSTSIKDEEGYPAFALVNKATGQAIKHSLGQSHPVRLVPYNPEVMDESVLWTESRDVGNGFRCIRMVNNIYLNFDAFHGDKYHGGVRDGTDIVLWKLCEGDNQRWKIQPYYILEQKLISEEDLNSAVDHHHHHH,glycan array binding signal (z-score),[31],-0.842
same,glycan array binding signal (z-score),[32],2.81
same,glycan array binding signal (z-score),[33],0.171
same,glycan array binding signal (z-score),[34],2.74
same,glycan array binding signal (z-score),[35],-0.923
same,glycan array binding signal (z-score),[36],0.2
same,glycan array binding signal (z-score),[37],-0.56
same,glycan array binding signal (z-score),[38],3.41
same,glycan array binding signal (z-score),[39],3.16
same,glycan array binding signal (z-score),[40],-0.283
same,glycan array binding signal (z-score),[41],-0.972
same,glycan array binding signal (z-score),[42],0.067
same,glycan array binding signal (z-score),[43],-0.186
same,glycan array binding signal (z-score),[44],-0.305
same,glycan array binding signal (z-score),[45],-0.661
same,glycan array binding signal (z-score),[46],0.283
same,glycan array binding signal (z-score),[47],-0.26
same,glycan array binding signal (z-score),[48],0.007
same,glycan array binding signal (z-score),[49],-0.158
